An excerpt weighted towards active compounds, which were near 7.5% of everything screened.
FLuc modulator: counter-screen for miR-21 project: firefly luciferase inhibitors or activators; P08659; purified FLuc, Km substrates, luminescence inhibition; Potency, µM (titrated, usually from 57.5 µM), hits mostly inhibitors; 6.9% of 360,000 active; AID 588342; also: nearly all actives have a fitted effect of over 55% in size
Target sequence (P08659 whole entry, looked up): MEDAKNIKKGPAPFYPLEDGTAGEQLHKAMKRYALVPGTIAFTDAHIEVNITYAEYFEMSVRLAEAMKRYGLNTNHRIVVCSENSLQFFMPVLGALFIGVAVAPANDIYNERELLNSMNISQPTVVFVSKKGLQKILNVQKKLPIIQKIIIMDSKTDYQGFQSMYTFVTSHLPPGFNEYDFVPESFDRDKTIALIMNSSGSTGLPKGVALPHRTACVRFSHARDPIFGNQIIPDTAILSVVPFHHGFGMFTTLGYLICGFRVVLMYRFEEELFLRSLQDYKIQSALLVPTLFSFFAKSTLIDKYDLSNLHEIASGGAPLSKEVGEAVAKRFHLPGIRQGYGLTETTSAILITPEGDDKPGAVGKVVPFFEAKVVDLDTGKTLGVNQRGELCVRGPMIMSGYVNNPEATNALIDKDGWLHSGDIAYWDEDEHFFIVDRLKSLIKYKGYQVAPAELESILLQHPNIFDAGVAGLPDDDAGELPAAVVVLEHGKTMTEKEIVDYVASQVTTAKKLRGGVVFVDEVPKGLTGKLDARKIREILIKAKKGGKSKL
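Purified P. pyralis luciferase, 10 nM final, with Km-level 10 uM D-luciferin and 10 uM ATP in 50 mM Tris acetate pH 7.5, 10 mM Mg acetate, 0.01% Tween-20, 0.05% BSA; 6-point qHTS titration about 60 µM downward; luminescence read.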
SMN2 splice up: enhancers of SMN2 splice variant expression. HEK293 SMN2-luciferase splicing reporter, luminescence, 30-36 h. Potency, µM (titrated, usually from 46.1 µM), actives largely listed as activators. 2.8% of 210,000 active; also: nearly all actives have a fitted effect of over 55% in size
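HEK293 cells carry an SMN2 minigene-luciferase reporter in which exon 7 inclusion puts luciferase in frame. Cells were seeded at 2000 cells/well, attached for 10-12 hours, then exposed to compounds for 30-36 hours at 37C before ONE-Glo luminescence.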
NPC1 promoter act: NPC1 promoter activation | Huh7 NPC1 promoter luciferase reporter, 24 h | 2.4% of 320,000 active | Potency, µM (highest dose often 9.22 µM), most hits filed as activators; also: nearly all actives have a fitted effect of over 60% in size
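NPC1 promoter–luciferase Huh7 cells; 24 h compound; luminescence.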
Rab9 promoter act: activates the Rab9 promoter | Huh7 Rab9 promoter-luciferase reporter, luminescence, 24 h | Potency, µM (top dose mostly 9.22 µM), hits mostly activators | 2.8% of 320,000 active; also: nearly all actives have a fitted effect of over 60% in size
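Stable Rab9-luc Huh7, 1500 cells/well, 2 h settle; cmpd in DMSO, 24 h, 37 °C/5% CO2; luciferase reagent 10 min RT; luminescence.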
Luc counter: blocks Kinase-Glo luciferase, a counter-screen artifact | Potency, µM (doses to about 38.3 µM), actives largely listed as inhibitors | Q27757 | 0.28% of 200,000 active | AID 1379 | Kinase-Glo luciferase, ATP luminescence, 8 min; also: nearly all actives have a fitted effect of over 60% in size
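Compound is pinned into ATP-containing buffer (10 uM ATP, imidazole pH 7.2, 7 mM MgCl2). Kinase-Glo luciferase reagent is then added. Light output is recorded following an 8-min room-temperature incubation.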
ELG1 genotox: genotoxicity induction in ELG1-luciferase HEK293T cells. HEK293T ELG1-luciferase reporter, luminescence, 16 h. Potency, µM (highest dose often 46 µM), usual class: activators. 1.3% of 330,000 active; also: nearly all actives have a fitted effect of over 60% in size
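DMSO vehicle served as control against compound-treated ELG1-luciferase HEK293T cells; exposure lasted 16 hr at 37 °C and 5% CO2, followed by ONE-Glo luminescence detection after 30 min.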
Numbers stand for hits; i = inactive; ? = inconclusive; nt = no result given. Calls follow the shape of the dose curve; as a rule, active = well fitted curve in the direction sought with a large enough effect; inconclusive = small, poorly fitted or top-dose-only effect, or another doubt; inactive = no such curve, though single readings can be large; an effect the other way counts as inactive or inconclusive.

SMILES	FLuc modulator	SMN2 splice up	NPC1 promoter act	Rab9 promoter act	Luc counter	ELG1 genotox
C=CCn1cc(/C=N\NC(=O)c2cc3c(ccc4ccccc43)o2)c2ccccc21	?	i	i	i	i	i
CCN(CC)S(=O)(=O)c1ccc(NC(=O)c2cccc3c2C(=O)N(CCOC)C3)cc1	i	i	i	i	i	i
CCc1sc(C(=O)Nc2nccs2)cc1C	1.35µM	nt	3.55µM	3.16µM	nt	?
COc1ccc(NC(=O)Nc2cccc(OC)c2)cc1	nt	nt	nt	nt	i	nt
Cc1ccc(NC(=O)c2ccc3c(c2)C(=O)N(CC2CCCO2)C3=O)cc1C (stereo not given)	10.7µM	nt	i	i	i	i
Cc1ccc(C(=O)c2sc3nc4c(cc3c2N)CCC4)cc1	?	7.94µM	1.78µM	2.24µM	i	?
COc1ccc(/C=C2\SC(=S)N(CC(=O)NCCO)C2=O)cc1	9.53µM	i	i	i	i	i
CC(O)/C=C/c1ccc2ccccc2n1 (stereo not given)	16.9µM	15.8µM	i	i	i	i
COc1ccc(CN2C(=O)/C(=C/c3ccc(-c4ccc(Cl)c(C(=O)O)c4)o3)SC2=S)cc1	?	i	i	i	i	i
Nc1c(-c2cccc(Cl)c2)cnn1-c1ccccc1	17µM	nt	?	?	nt	i
Cc1cc(C)cc(C(=O)N(CCc2ccccc2)C2CC3CCC(C2)N3C)c1 (stereo not given)	i	nt	i	i	nt	i
O=Nc1c(O)[nH]c2ccc(Cl)cc12	i	i	i	i	i	i
CCN1CCN(Cc2ccc(NC(=O)c3ccc(C)c(NC(=O)C(=O)c4c[nH]c5ccccc45)c3)cc2C(F)(F)F)CC1	?	nt	i	i	nt	i
O=C(CN1C(=O)/C(=C/c2ccccc2)SC1=S)NC1CCS(=O)(=O)C1 (stereo not given)	i	nt	i	i	nt	i
CC(C(=O)N1CCCCC1)n1sc2ccccc2c1=O (stereo not given)	24µM	?	?	?	i	?
CCN1CCN(c2cc(C)c3cc(NC(=O)c4cc(OC)cc(OC)c4)ccc3n2)CC1	16.9µM	i	i	i	nt	?
N/C(=N\OC(=O)/C=C/c1ccccc1Cl)c1cccnc1	7.6µM	nt	?	?	nt	21µM
Clc1ccc(/C=N/Nc2ncnc3ccccc23)cc1Cl	8.5µM	?	?	4µM	i	?
c1ccc(COc2ccc(CN3CCN(c4ccccn4)CC3)cc2)cc1	6.7µM	i	?	2.2µM	i	21µM
CN(C)S(=O)(=O)c1ccc(C(=O)NCCSc2ccc(Br)cc2)cc1	i	i	i	i	i	i
CCCOC(=O)c1ccc(NC(=O)c2ccccc2[N+](=O)[O-])cc1	?	nt	i	?	i	i
C/C(=N\NC(=O)c1ccn(C)n1)c1ccco1	16.9µM	nt	?	2.51µM	nt	16.4µM
O=C(Cc1ccccc1)N(Cc1cccnc1)c1nc2c(F)cccc2s1	i	nt	nt	nt	nt	nt
COc1ccc(/C=C2\CCc3ccccc3C2=O)cc1OC	5.36µM	i	i	i	i	i
Cc1ccc(NC(=O)N2CCCCCC2)cc1C	17µM	nt	4.5µM	3.2µM	nt	?
SMILES	FLuc modulator	SMN2 splice up	NPC1 promoter act	Rab9 promoter act	Luc counter	ELG1 genotox
COc1ccc(-n2ccnc(NCCc3ccccc3)c2=O)cc1OC	i	nt	nt	nt	nt	nt
O=C(CCCN1C(=O)NC2(CCCC2)C1=O)NCc1ccccc1	nt	nt	i	i	nt	i
COc1ccc(CCNC(=O)C2CCCN(c3nn4c(=O)cc(C)nc4s3)C2)cc1OC (stereo not given)	i	i	i	i	i	i
CCOc1ccc(CNC(=O)CCc2c(C)nn(-c3ccc(N4CCOCC4)nn3)c2C)cc1	i	nt	nt	nt	nt	nt
COc1ccc(C2=NN(S(C)(=O)=O)C(c3cccs3)C2)cc1 (stereo not given)	11µM	nt	3.5µM	0.89µM	i	?
COc1ccc(CCNC(=O)CCC(=O)n2ncc3ccc(Cl)cc32)cc1OC	i	nt	i	i	nt	i
COc1cccc(N2CCN(CC(=O)Nc3ccccc3C(=O)NCCc3ccccc3)CC2)c1	nt	nt	3.16µM	3.55µM	nt	i
CS(=O)(=O)c1cccc(NC(=O)c2ccc(Cl)c(Cl)c2)c1	19µM	nt	i	i	i	i
Cc1ccc(S(=O)(=O)N2CCCCC2)cc1	i	nt	i	i	nt	i
COc1ccccc1NC(=O)/C=C\c1ccco1	24µM	nt	?	?	nt	i
CCc1ccccc1NC(=O)NC1CCCCCCC1	i	nt	i	i	nt	i
O=C(OC1CCCCC1=O)c1cc(Cl)ccc1[N+](=O)[O-] (stereo not given)	i	i	i	i	i	i
CC(=O)N=c1sc2cc(C)ccc2n1C	?	i	i	i	i	13µM
Cn1c(O)c(N=Nc2ccccc2[N+](=O)[O-])c2ccccc21	?	nt	3.5µM	?	nt	?
CSc1ccc(CCNC(=O)c2ccc3c(c2)nc2n3CCC(C)C2)cc1 (stereo not given)	i	nt	nt	nt	nt	nt
CCCCn1c(O)c(N=Nc2ccccc2O)c2ccccc21	i	nt	i	i	nt	i
Oc1cccc(-c2nc3ccccc3s2)c1	1.69µM	?	i	?	i	1.46µM
COc1ccc(-c2cc3nc(-c4ccccc4)cc(C(F)(F)F)n3n2)cc1	i	i	nt	nt	nt	nt

Screening results deposited in PubChem BioAssay by National Center for Advancing Translational Sciences (NCATS).
